# Experimental data as given in PubChem BioAssay AID430 (Sanford-Burnham Center for Chemical Genomics, 2006).
# Screen size: about 63,000 compounds; about 1,100 (1.7%) were called active. For the sample, actives were picked, then their nearest neighbours and some compounds at random. Results with a measured potency or affinity are listed apart. Values without a mark were called inactive. Cut-off read from the data, not from the text of the source: active = cytotoxicity above about 50%; inactive = the rest.
# Experiment: HPDE-C7 pancreatic duct cell viability loss – fluorescence, HTS (AID 430);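 note: cells exposed to compound for 48 hours before viability readout; 0% = vehicle and 100% = reference cytotoxic drug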
# Details: HPDE-C7 pancreatic duct cells viability, at 10 µM, hits give high values
row,Compound,cytotoxicity
1,Nc1nnc2c(n1)CCCC2,2.7%
2,Cc1csc(NC(=O)CSc2nnc(-c3ccc(S(=O)(=O)N4CCCC4)cc3)o2)n1,-13.8%
3,O=C(O)c1ccc(Cl)c(S(=O)(=O)NCc2ccco2)c1,-12.1%
4,COCCOC(=O)c1c(C)oc2ccc(NS(=O)(=O)c3ccccc3)cc12,12.7%
5,COc1cccc(C=Nc2cc(C)on2)c1O,-3.2%
6,CCC(=O)N1CCN(c2ccc(NC(=O)c3ccc4c(c3)OCO4)cc2)CC1,-5.7%
7,Cc1cc(-c2csc(NC(=O)c3ccc(=O)n(C)n3)n2)c(C)n1CC1CCCO1 (stereo not given),-8.1%
8,COc1ccc(C2C(C(C)=O)=C(O)C(=O)N2C)c(OC)c1 (stereo not given),6.1%
9,Cc1ccc(Nc2cc(C)nc3nc(C)nn23)c(C)c1,-12.6%
10,CCC(C)C(NC(=O)C1CCC(C)CC1)C(=O)NC(C(=O)OC)C(C)C (stereo not given),-5.2%
11,CCOC(=O)c1ccc(NC(=O)CN2CCc3ccccc3C2)cc1,57.6% (active)
12,CCC(=O)Nc1ccc2c(c1)ncn2-c1ccccc1OC,-35.6%
13,CC1CCN(C(=O)CSc2nc(N)c3c4c(sc3n2)CN(C)CC4)CC1,5.8%
14,CCOc1ccc(-c2ncncc2-c2ccc(OC)cc2)c(O)c1,-11.9%
15,COc1ccccc1-c1cc(C(F)(F)F)nc(S(=O)(=O)CCCC(=O)N2CCCCC2C)n1 (stereo not given),88.8% (active)
16,O=C1Nc2ccccc2C12OCCCCO2,-24.6%
17,N#CC1=C(N)Oc2cc(O)ccc2C1c1ccncc1 (stereo not given),3%
18,Cc1ccc(-c2csc3nnc(SCC(=O)N4CCN(Cc5ccccc5)CC4)n23)cc1,4.7%
19,Cc1cccn2c(=O)c3cc(C(=O)N4CCN(c5ccccc5)CC4)n(C)c3nc12,-18.3%
20,CCCCCN=Cc1c(C)[nH]n(-c2nc3ccccc3s2)c1=O,1.2%
21,Cc1cccc(OCC(=O)Nc2cc(C)ccc2O)c1,-6%
22,O=C(Nc1ccc(N2CCOCC2)c(Cl)c1)c1cccc(F)c1,16.4%
23,Cc1ccc(C(=O)CSc2ncn[nH]2)cc1,17.6%
24,Cc1noc(C)c1CSCC(=O)OCC(=O)Nc1sccc1C#N,6.1%
25,CC(=O)C1=C(O)C(=O)N(Cc2ccco2)C1c1ccccc1 (stereo not given),-10.9%

row,Compound,cytotoxicity
1,N#C/C(=C(/O)COC(=O)c1ccc2c(c1)OCCO2)c1nc2ccccc2[nH]1,24.1%
2,O=C(O)CCCC(=O)Nc1nc(-c2ccccc2)cs1,6.9%
3,Cc1cc(N2CCN(C(=O)c3ccco3)CC2)n2nc(C)nc2n1,3%
4,CCOc1ccccc1C1CC(=O)NC2=C1C(=O)CC(C)(C)C2 (stereo not given),9.7%
5,Cc1ccc(-c2csc(N3CCC(NS(=O)(=O)c4ccc5c(c4)OCCO5)CC3)n2)cc1,54.6% (active)
6,O=C(Cc1cccs1)Nc1nc2ccccc2s1,0.1%
7,COc1ccc(C(=O)CCN2CCCCCC2)cc1,19.8%
8,CC(C)N1C(=O)CCC1C(=O)NC1CCCC1 (stereo not given),-3.8%
9,CN(C)c1ccc(-c2nn3c(-c4ccc(Cl)cc4)nnc3s2)cc1,-15.9%
10,Cc1ccc(CCNC(=O)c2nnn(-c3cc(C)cc(C)c3)c2N)cc1,3.4%
11,CN(C)c1ccc(CNC(=O)C2CCN(S(=O)(=O)c3ccc4c(c3)CCC(=O)N4)CC2)cc1,3.1%
12,CCCCS(=O)(=O)/C=C\C=C/S(=O)(=O)CCCC,111% (active)
13,CCC1CCCCN1C(=O)COC(=O)c1ccc(S(=O)(=O)N2CCOCC2)cc1 (stereo not given),-5%
14,COc1cc(Cl)c(S(=O)(=O)n2cnc(C)c2)cc1Cl,-0.2%
15,CCn1c(SCC(=O)Nc2nc3ccccc3s2)nnc1-c1ccc(OC)cc1,58.5% (active)
16,COc1ccc(N2CCN(c3ncnc4c3cnn4-c3ccc(C)cc3C)CC2)cc1,0.4%
17,O=C(NC1CC2CCCC(C1)N2S(=O)(=O)c1ccccc1)c1ccccc1 (stereo not given),-1.3%
18,CCC(C)NC(=O)CCS(=O)(=O)c1ccc2c(c1)n(C)c(=O)c(=O)n2C (stereo not given),-0.5%
19,COc1cc2nc(SCC(=O)NCCc3ccccc3)n(Cc3ccco3)c(=O)c2cc1OC,-3.3%
20,Fc1cccc2sc(Nc3nnc(-c4ccco4)o3)nc12,53.7% (active)
21,COc1ccc(S(=O)(=O)n2cnc3cc(C)c(C)cc32)cc1C,20.4%
22,CC(=O)C1=C(C)NC(SCC(=O)c2cc(Cl)ccc2Cl)=C(C#N)C1c1ccco1 (stereo not given),53% (active)
23,O=C(Oc1cccc(Br)c1)c1cccnc1,-5%
24,COc1ccc(OC)c(S(=O)(=O)n2nnc3ccccc32)c1,-7%
25,COc1ccc2c(c1)Sc1ccccc1N2CCN(C)C,12.2%
